An excerpt weighted towards active compounds, which were near 7.9% of everything screened.
HCMV inh = blocks human cytomegalovirus replication. HFF cells, HCMV-luciferase reporter, 72 h; hits give low values. activity change, negative = inhibition, % at 57.5 µM. hit rate 4.5% among 410,000. AID 1259415; in the data active means activity change below about -60%; inconclusive means no clear call, values can overlap the other calls; inactive means above about -39%
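Luciferase read-out from HCMV-luciferase-infected HFFs (MOI 1 PFU/cell) 72 h post infection at 37C; compounds added after 16 h cell attachment; activity normalized between buffer-only basal and Salinomycin (10uM) inhibitor controls.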
Marburg entry inh = inhibitors of Marburg virus binding or cell entry | Potency, µM (series often up to 37.8 µM), actives largely listed as inhibitors | AID 540276 | Marburg virus pseudotyped entry inhibition, cell reporter | hit rate 1.8% among 300,000; calls by dose curve; tested in HEK293 cells
FMDV antiviral = antivirals against foot and mouth disease virus | FMDV antiviral cell-based qHTS | Potency, µM (highest dose often 57.9 µM), usual class: inhibitors | hit rate 1.2% among 410,000; calls by dose curve; tested in HEK293T cells; further: read-out not given here; nearly all actives have a fitted effect of over 45% in size
LASV entry inh = inhibitors of Lassa virus binding or cell entry. Lassa virus pseudotype entry inhibition, cell reporter. Potency, µM (series often up to 37.9 µM), hits mostly inhibitors. hit rate 1.2% among 300,000. AID 540256; calls by dose curve; tested in HEK293 cells; further: nearly all actives have a fitted effect of over 50% in size
HCV inh = blocks hepatitis C virus. AID 651820. Huh7.5.1 HCVcc-Cre infection, luciferase reporter, 44 h. Potency, µM (doses to about 41.8 µM), most hits filed as inhibitors. hit rate 3.4% among 340,000; active means well fitted inhibition curve with a large enough effect; inconclusive means small, poorly fitted or top-dose-only effect, or another doubt; inactive means no such curve, though single readings can be large or run the other way
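HCVcc-Cre virus at an moi near 0.5 was added right after compound to cells cultured 4 h from seeding (1,000 cells/well). Luciferase activity was determined 44 h later, 15 min after substrate addition at RT.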
Each line names hits and unclear results; the compound was inactive in the other large screens.

CC(C)(C)c1ccc(C(=O)NC(=S)Nc2nc3c(s2)CCCC3)cc1	HCMV inh -76, Marburg entry inh 1.3µM, FMDV antiviral inconclusive, LASV entry inh inconclusive, HCV inh inconclusive
Nc1c2c(nc3ccccc13)CCN(Cc1ccccc1)C2	HCV inh inconclusive (no result: Marburg entry inh, LASV entry inh)
O=C(c1ccc(Cl)cc1)C1CCCN(Cc2cccc3ncccc23)C1 (stereo unspecified)	FMDV antiviral inconclusive, HCV inh 7.9µM (no result: Marburg entry inh, LASV entry inh)
O=C(CSc1nc2ccccc2c(=O)n1Cc1ccco1)N1CCCCCC1	HCMV inh inconclusive, FMDV antiviral inconclusive, LASV entry inh inconclusive, HCV inh 11µM
O=C(NCCCC(NC(=O)OCc1ccccc1)C(=O)O)OCc1ccccc1 (stereo unspecified)	none (no result: Marburg entry inh, LASV entry inh)
COc1ccc(NS(=O)(=O)c2cccc(NC(=O)COc3ccc(OC)cc3)c2)cc1	HCV inh inconclusive (no result: Marburg entry inh, LASV entry inh)
O=C(CCc1ccccc1)Nc1cc2c3c(c1)CCC(=O)N3CCC2	HCMV inh -99.0, HCV inh inconclusive
COc1ccccc1C(=O)Nc1nc2ccccc2[nH]1	HCMV inh -76.4, Marburg entry inh inconclusive, FMDV antiviral 1µM, LASV entry inh inconclusive
COc1cc(C(=O)N2CCN(Cc3ccc4c(c3)OCO4)CC2)c([N+](=O)[O-])cc1OC	HCV inh inconclusive (no result: Marburg entry inh, LASV entry inh)
O=C(COc1ccccc1)N(CCc1ccccc1)c1nc(-c2ccc(F)cc2)cs1	Marburg entry inh inconclusive
Cc1ccccc1Cn1nc(C)c(NC(=O)c2noc3c2CCc2ccccc2-3)c1C	FMDV antiviral inconclusive, HCV inh inconclusive (no result: LASV entry inh)
CN(c1cccc(NC(=O)CN(c2cccc(F)c2)S(C)(=O)=O)c1)S(C)(=O)=O	LASV entry inh inconclusive
COc1cccc(C(=O)Nc2ccc(S(=O)(=O)NCc3ccco3)cc2)c1	HCV inh 25.1µM
CCN(C(=O)CC(C)C)c1nnc(Cn2nnc3ccccc32)s1	FMDV antiviral inconclusive, LASV entry inh inconclusive, HCV inh 12.6µM
CCOC(=O)Cn1c(S(=O)(=O)Cc2ccccc2)nc2ccccc21	none
Nc1ccn([C@@H]2O[C@H](CO)[C@@H](O)[C@@H]2O)c(=O)n1	HCMV inh -100, Marburg entry inh inconclusive, LASV entry inh inconclusive, HCV inh inconclusive
COc1ccc(CNC(=O)CN(Cc2ccccc2)C(=O)CCC(=O)Nc2nccs2)cc1	none
Cc1ccc2ccc3cc(C(=O)N4CCN(c5ccccc5)CC4)nc3c2[nH]1	FMDV antiviral inconclusive, LASV entry inh inconclusive (no result: Marburg entry inh, HCV inh)
O=[N+]([O-])c1ccc(NC(=S)NCCc2ccc(Cl)cc2)cc1	HCMV inh -106.8, Marburg entry inh inconclusive, LASV entry inh inconclusive, HCV inh inconclusive
Clc1cccc(N2CCN(c3ncnc4c3nc3n4CCCCC3)CC2)c1	HCMV inh -73, Marburg entry inh 2.8µM, FMDV antiviral 11µM, LASV entry inh inconclusive (no result: HCV inh)
CC(Oc1ccc(F)cc1)C(=O)Nc1cc(S(=O)(=O)N2CCOCC2)ccc1N1CCCCC1 (stereo unspecified)	Marburg entry inh inconclusive, LASV entry inh inconclusive, HCV inh inconclusive
O=C(Nc1ccc(Oc2ccc3c(c2)C(=O)N(c2ccc(O)cc2)C3=O)cc1)c1cccs1	HCMV inh -78, Marburg entry inh inconclusive
O=[N+]([O-])c1ccc(S(=O)(=O)NCCN2CCOCC2)cc1	none
C/C=C/C=[N+](\[O-])C(C)/C(=N/O)c1ccc(F)cc1 (stereo unspecified)	HCMV inh -75
Cc1ccccc1N1C(=O)CC1(C#N)c1ccc(OCc2ccccc2)cc1 (stereo unspecified)	HCMV inh -85, Marburg entry inh inconclusive, LASV entry inh 10µM
Cc1cccc(C(=O)N(Cc2nc3ccccc3c(=O)[nH]2)C2CCCCC2)c1	HCMV inh -79.4
CCCC(=O)Nc1ccc2c(c1)C(=O)NC2=O	HCMV inh inconclusive (no result: Marburg entry inh, LASV entry inh)
O=C(C1CCN(c2ncnc3c2nc2n3CCCCC2)CC1)N1CCN(c2ccc(Cl)cc2)CC1	HCMV inh inconclusive (no result: Marburg entry inh, HCV inh)
CSc1nsc(SC)c1C(=O)Nc1ccc(C(C)(C)C)cc1	Marburg entry inh 11.2µM
CCCNC(=O)c1ccc(C2SCC(=O)N2CCc2ccccc2)cc1 (stereo unspecified)	LASV entry inh 10µM, HCV inh inconclusive
CCN(CC)c1ccc(/C=N/n2c(-c3ccccc3Br)n[nH]c2=S)cc1	Marburg entry inh inconclusive, FMDV antiviral inconclusive, LASV entry inh inconclusive, HCV inh inconclusive
Cc1ccc(C(=O)NNC(=O)C2CCN(C(=O)OC(C)(C)C)CC2)cc1	none (no result: Marburg entry inh, LASV entry inh)
N#CC[n+]1cc(-c2ccc(Cl)cc2)n2c1CCC2	none
CCS(=O)(=O)c1ncc(Cl)c(C(=O)N(Cc2ccccc2)c2ccc(OC)cc2)n1	HCMV inh -99, Marburg entry inh inconclusive, FMDV antiviral 11µM, LASV entry inh inconclusive (no result: HCV inh)
Cc1sc2nc(SCC(=O)NCc3ccco3)n(Cc3ccccc3)c(=O)c2c1C	HCV inh 2.2µM
CCOc1cccc(/C=N/NC(=S)Nc2cc(S(=O)(=O)N3CCOCC3)ccc2N2CCOCC2)c1O	HCMV inh -79.4, Marburg entry inh inconclusive, FMDV antiviral inconclusive, LASV entry inh inconclusive, HCV inh inconclusive
NC(=O)c1cc([N+](=O)[O-])ccc1NCc1cccc([N+](=O)[O-])c1	none (no result: Marburg entry inh, LASV entry inh)
